# Source: PubChem BioAssay (NCATS)
# Values joined by “and” are separate entries in the source; they are usually repeats but may differ in a detail not shown here. Equal values may be shown once. Unmarked numbers belong to inactive results. Records with an inconclusive call do not appear. Entries that show only a call come without a potency. Active and inactive are the calls of the source. Calls follow the shape of the dose curve; as a rule, active = well fitted curve in the direction sought with a large enough effect; inconclusive = small, poorly fitted or top-dose-only effect, or another doubt; inactive = no such curve, though single readings can be large; an effect the other way counts as inactive or inconclusive.
# What was measured:
# [1] = Confirmatory screen NINDS Rhodamine qHTS for Zika virus inhibitors (AID 1347161); also: nearly all actives have a fitted effect of over 60% in size; also: potency is read from the fitted curve at half-maximal effect
# Summary of the method: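 Single-chain NS2B-NS3 protease, 25 nM, pH 8.0; compounds preincubated 15 min. Activity: Rhodamine110 release from 1.5 microM substrate over 15 min, room temperature, data fitted to 4-parameter Hill.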
# [2] = target: Lysine-specific demethylase 5B (Homo sapiens) (UniProt Q9UGL1); test: Optimization screen for KDM5B Histone Demethylases FDH coupled qHTS against the LOPAC library (AID 1347166)
# Lysine-specific demethylase 5B (Homo sapiens), sequence (Q9UGL1 whole entry, looked up): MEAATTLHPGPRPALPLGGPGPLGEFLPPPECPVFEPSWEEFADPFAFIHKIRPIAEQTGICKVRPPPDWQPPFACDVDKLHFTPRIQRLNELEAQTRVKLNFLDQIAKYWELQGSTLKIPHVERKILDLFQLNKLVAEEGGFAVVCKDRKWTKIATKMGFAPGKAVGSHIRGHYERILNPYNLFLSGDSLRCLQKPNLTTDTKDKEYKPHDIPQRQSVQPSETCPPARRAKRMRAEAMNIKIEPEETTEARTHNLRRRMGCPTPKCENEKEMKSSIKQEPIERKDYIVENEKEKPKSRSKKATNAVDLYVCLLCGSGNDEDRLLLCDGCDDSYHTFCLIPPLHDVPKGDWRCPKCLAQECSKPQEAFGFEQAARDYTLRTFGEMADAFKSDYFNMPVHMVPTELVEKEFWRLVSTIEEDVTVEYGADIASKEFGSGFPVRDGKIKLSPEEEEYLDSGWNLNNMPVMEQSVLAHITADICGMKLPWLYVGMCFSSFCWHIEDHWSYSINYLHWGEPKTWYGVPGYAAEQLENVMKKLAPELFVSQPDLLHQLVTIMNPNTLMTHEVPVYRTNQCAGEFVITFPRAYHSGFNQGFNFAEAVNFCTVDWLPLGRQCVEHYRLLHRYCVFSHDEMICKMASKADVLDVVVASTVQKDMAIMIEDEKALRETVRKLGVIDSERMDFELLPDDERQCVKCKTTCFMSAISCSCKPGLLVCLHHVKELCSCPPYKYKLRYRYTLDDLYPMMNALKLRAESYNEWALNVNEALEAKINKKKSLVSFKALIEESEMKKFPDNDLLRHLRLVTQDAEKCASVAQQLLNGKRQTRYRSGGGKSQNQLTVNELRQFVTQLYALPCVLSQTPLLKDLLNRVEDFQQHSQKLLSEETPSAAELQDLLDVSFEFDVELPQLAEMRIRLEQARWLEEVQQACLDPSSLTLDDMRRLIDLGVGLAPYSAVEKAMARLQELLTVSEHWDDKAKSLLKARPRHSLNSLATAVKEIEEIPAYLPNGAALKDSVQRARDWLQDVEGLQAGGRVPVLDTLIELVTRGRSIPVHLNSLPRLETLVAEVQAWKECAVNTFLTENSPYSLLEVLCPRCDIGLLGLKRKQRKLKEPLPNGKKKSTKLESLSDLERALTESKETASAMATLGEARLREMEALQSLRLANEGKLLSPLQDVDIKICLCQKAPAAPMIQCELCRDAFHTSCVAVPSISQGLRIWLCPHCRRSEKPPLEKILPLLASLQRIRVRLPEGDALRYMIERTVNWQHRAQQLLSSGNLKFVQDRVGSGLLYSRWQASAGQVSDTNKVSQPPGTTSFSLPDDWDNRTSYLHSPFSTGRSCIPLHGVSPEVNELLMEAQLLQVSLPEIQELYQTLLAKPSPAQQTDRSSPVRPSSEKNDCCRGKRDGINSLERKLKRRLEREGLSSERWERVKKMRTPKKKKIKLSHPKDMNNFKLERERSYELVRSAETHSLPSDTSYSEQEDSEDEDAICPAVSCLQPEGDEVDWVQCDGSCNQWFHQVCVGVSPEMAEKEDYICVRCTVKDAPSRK
# Summary of the method: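 KDM5BDeltaAP (200nM final) in 50mM HEPES pH 7.5, 0.01% Tween-20 was preincubated with compound for 10 min at room temperature. A substrate mix of 12.5uM H3K4Me3, 25uM a-ketoglutarate, ascorbate, Fe2+, NAD+ and formaldehyde dehydrogenase was then added. NADH fluorescence (340/450 nm) was read initially and after 30 min.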
# [3] = Vero cells viability qHTS for Zika virus inhibitors (AID 1347167)
# Summary of the method: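 Luminescent ATP readout (CellTiter Glo) after 30 min at 37 degrees C gives viability; cells in DMEM + 4% FBS were treated 24 to 48 hours with compound, following overnight attachment.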
# [4] = qHTS to identify inhibitors of the type 1 interferon - major histocompatibility complex class I in skeletal muscle: primary screen against the NCATS LOPAC collection (AID 1347405);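 also: human myoblasts with HiBiT tag on endogenous HLA-B stimulated by IFN-beta; lytic HiBiT luminescence reporting HLA-B protein level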
# Summary of the method: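 IFN-beta-stimulated (4 ng/ml) HLA-B HiBiT knock-in myoblasts, compound-treated 24 hrs up to 46 uM final; signal via LgBiT complementation and furimazine luminescence.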
# [5] = qHTS for inhibitors of adenylyl cyclases using a fission yeast platform: a pilot screen against the NCATS LOPAC library (AID 1347410)
# Summary of the method: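 Inhibition of GNAS-stimulated AC9 activity in S. pombe was inferred from derepression of a PKA-repressed fbp1-GFP reporter, measured as cytometric fluorescence after 18 h at 30C with compounds at up to 57 µM.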
# [6] = qHTS to identify inhibitors of the type 1 interferon - major histocompatibility complex class I in skeletal muscle: primary screen against the NCATS Mechanism Interrogation Plate v5.0 (MIPE) Libary (AID 1347411); also: nearly all actives have a fitted effect of over 65% in size; also: potency is read from the fitted curve at half-maximal effect
# Summary of the method: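 IFN-beta-driven (4 ng/ml) HLA-B-HiBit expression in CRISPR-tagged C25cl48 myoblasts; compounds 11-pt, 1:3, max 46 uM, 24 hr exposure; lytic NanoLuc complementation luminescence.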
# [7] = target: Protein phosphatase 1D (Homo sapiens) (UniProt O15297); test: RapidFire Mass Spectrometry qHTS Assay for Modulators of WT P53-Induced Phosphatase 1 (WIP1) (AID 1347424);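 also: amount of dephosphorylated VEPPL-S-QETFS peptide product formed by WIP1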; also: potency is read from the fitted curve at half-maximal effect
# Protein phosphatase 1D (Homo sapiens), sequence (O15297 whole entry, looked up): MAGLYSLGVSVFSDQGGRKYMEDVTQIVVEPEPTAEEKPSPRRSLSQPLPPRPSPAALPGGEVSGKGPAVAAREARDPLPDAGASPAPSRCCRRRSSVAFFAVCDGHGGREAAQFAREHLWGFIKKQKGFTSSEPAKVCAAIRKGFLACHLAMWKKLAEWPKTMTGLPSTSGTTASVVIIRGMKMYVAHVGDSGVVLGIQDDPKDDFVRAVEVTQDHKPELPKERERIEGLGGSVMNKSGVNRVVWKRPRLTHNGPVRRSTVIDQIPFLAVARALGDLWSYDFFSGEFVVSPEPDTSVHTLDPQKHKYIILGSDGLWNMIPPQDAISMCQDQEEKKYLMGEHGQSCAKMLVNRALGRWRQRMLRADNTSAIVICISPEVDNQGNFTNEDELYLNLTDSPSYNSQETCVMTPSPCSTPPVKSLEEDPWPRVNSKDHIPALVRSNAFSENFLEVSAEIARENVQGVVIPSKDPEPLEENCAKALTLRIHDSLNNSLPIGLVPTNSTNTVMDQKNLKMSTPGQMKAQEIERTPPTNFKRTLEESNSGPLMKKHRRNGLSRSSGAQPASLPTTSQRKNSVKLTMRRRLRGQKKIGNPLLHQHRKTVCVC
# Summary of the method: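 RapidFire mass spectrometry measured dephosphorylated peptide after 5 min room-temperature reaction of 2 uM VEPPL-pS-QETFS with 10 nM WIP1 (50 mM Tris-HCl pH 7.5, 30 mM MgCl2, 0.1 mM EGTA, BSA), following 1 hr compound preincubation; 1 uM isotope-labelled product standard.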
# [8] = target: Protein phosphatase 1D (Homo sapiens) (UniProt O15297); test: Rhodamine-PBP qHTS Assay for Modulators of WT P53-Induced Phosphatase 1 (WIP1) (AID 1347425)
# Summary of the method: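 5 nM WIP1 + 10 uM Rh-PBP, 50 mM Tris pH 7.5, 30 mM MgCl2, 1 mM TCEP, 0.1 mM EGTA, BSA; cpds pinned, 1 hr RT; + 10 uM phosphopeptide; fluorescence 1-min reads x 11 min; delta = f1 - f0.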
# [9] = Validation qHTS assay for inhibitors of Activation Induced Cytidine Deaminase (AID): UDG Counterscreen signal (AID 1347427)
# Summary of the method: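 Fluorescence at 560 nm excitation, 665 nm emission reports UDG signal after 250 mM NaOH (2x) addition and 30 min. Enzymes (AID 1 uM, UDG 2 U/mL, at 4/3x) preincubated 10 min with compound, then 4 h with 4x 250 nM DJC20/DJC23 substrate at room temperature.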
# [10] = target: Single-stranded DNA cytosine deaminase (Homo sapiens) (UniProt Q9GZX7); test: Validation qHTS assay for inhibitors of Activation Induced Cytidine Deaminase (AID): AID signal (AID 1347429); also: potency is read from the fitted curve at half-maximal effect
# Single-stranded DNA cytosine deaminase (Homo sapiens), sequence (Q9GZX7 whole entry, looked up): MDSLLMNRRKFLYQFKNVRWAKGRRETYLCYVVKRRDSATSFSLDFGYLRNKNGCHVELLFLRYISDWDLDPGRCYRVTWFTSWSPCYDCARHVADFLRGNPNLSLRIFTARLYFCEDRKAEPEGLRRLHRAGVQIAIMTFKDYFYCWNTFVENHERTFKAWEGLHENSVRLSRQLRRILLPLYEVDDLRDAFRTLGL
# Summary of the method: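 Compounds (up to 114 uM final) are tested against AID plus UDG using DJC20/DJC23 FRET substrate. Reactions incubate 4 hr at room temperature, receive NaOH for 30 min, and are read at Ex 540/Em 590 nm.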
# [11] = Primary qHTS for inhibitors of La Crosse Virus (LACV) - induced cell death in SH-SY5Y cells (AID 1508616);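 also: top concentration of the series differs between compounds; higher means more rescue of cells from virus-induced death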
# Summary of the method: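 Screening measures cell viability in LACV-infected SH-SY5Y cultures. Compound was added before virus (0.01 MOI), and ATP was detected by luminescence 6 days later.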
# [12] = Tertiary RLuc qRT-PCR qHTS assay for Zika virus inhibitors (AID 1347169); also: nearly all actives have a fitted effect of over 55% in size; also: potency is read from the fitted curve at half-maximal effect
# Summary of the method: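 Inhibition of ZIKV-RLuc replication in Vero cells, read as Renilla luminescence 1-1.5 hrs after live-cell substrate addition, following 48-72 hrs infection at MOI 1-2 in presence of compound.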
# [13] = target: Calcium and integrin-binding protein 1 (Homo sapiens) (UniProt Q99828); test: Primary qHTS for Identification of Calcium Integrin Binding Protein 1 (CIB1) Competitor (AID 1508620);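 also: GST tagged CIB1 binding a fluorescein labelled alphaIIb integrin peptide tracer; top concentration of the series differs between compounds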
# Calcium and integrin-binding protein 1 (Homo sapiens), sequence (Q99828 whole entry, looked up): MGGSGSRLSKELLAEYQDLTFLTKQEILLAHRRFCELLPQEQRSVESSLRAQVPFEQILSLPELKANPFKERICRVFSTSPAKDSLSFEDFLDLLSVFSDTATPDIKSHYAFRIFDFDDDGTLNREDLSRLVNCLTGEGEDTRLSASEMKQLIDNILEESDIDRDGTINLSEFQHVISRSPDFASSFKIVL
# Summary of the method: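 CIB1-GST (1 uM final) and compound incubated 15 min at room temperature before adding FITC-alphaIIb peptide tracer (100 nM final). Competition for binding read by fluorescence polarization (ex 480, em 540) after another 15 min at room temperature.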
# [14] = qHTS to identify inhibitors of the type 1 interferon - major histocompatibility complex class I in skeletal muscle: primary screen against the NCATS Pharmaceutical Collection (AID 1347407);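 also: luminescence of HiBiT knocked into endogenous HLA-B as interferon-induced MHC class I level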
# Summary of the method: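 A qHTS format is used: 8-point, 1:5 compound series with 46 uM top final concentration, applied alongside 4 ng/ml IFN-beta to HLA-B*08:01-HiBiT knock-in myoblasts. Luminescence is measured after 24 h treatment.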
# [15] = target: Calcium and integrin-binding protein 1 (Homo sapiens) (UniProt Q99828); test: Validation qHTS for Identification of Calcium Integrin Binding protein 1 (CIB1) Competitor (AID 1508618); also: potency is read from the fitted curve at half-maximal effect
# Summary of the method: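 Displacement of FITC-alphaIIb peptide (100 nM) from CIB1-GST (1 uM) is monitored by polarization in quantitative HTS format; buffer carries 5 mM CaCl2 and 125 mM NaCl at pH 7.4, incubations are at room temperature.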
# [16] = test system: Zika virus NS2B-NS3 protease (linked); test: 384 well plate NINDS AMC confirmatory qHTS for Zika virus inhibitors (AID 1347163); also: potency is read from the fitted curve at half-maximal effect; nearly all actives have a fitted effect of over 50% in size
# Summary of the method: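 Enzyme (5, 30 or 60 nM final) first met test compounds for ~15 min. The AMC-tagged peptide Ac-VKTGKR-AMC followed at 30 microM. Fluorescence was then recorded at 25 min and scaled against no-enzyme and no-inhibitor wells.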
# [17] = test system: Zika virus NS2B-NS3 protease (linked construct); test: 384 well plate NINDS Rhodamine confirmatory qHTS for Zika virus inhibitors (AID 1347164); also: nearly all actives have a fitted effect of over 65% in size; also: potency is read from the fitted curve at half-maximal effect
# Summary of the method: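 Cleavage of Ac-LKRR-Rhodamine 110 (10 microM final) by linked protease (final 5, 30 or 60 nM) was followed as fluorescence at 485/538 nm after 25 min, room temperature, dark. Compounds preincubated ~15 min.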
# [18] = Counterscreen qHTS for small molecule stabilizers of the endoplasmic reticulum resident proteome: GLuc-NoTag assay (AID 1508627);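 also: SH-SY5Y cells given compound then 100 nM thapsigargin to empty ER calcium; series mostly up to about 76 µM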
# Summary of the method: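 Counterscreen line: SH-SY5Y-GLuc-NoTag cells, treated with compound 19 hr before a 4 hr, 100 nM thapsigargin calcium depletion. Secreted Gaussia luciferase in the medium was measured by luminescence after coelenterazine was added (0.07x final), with cells unlysed.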
# [19] = target: Calcium and integrin-binding protein 1 (Homo sapiens) (UniProt Q99828); test: Confirmatory qHTS for Identification of Calcium Integrin Binding Protein 1 (CIB1) Competitor (AID 1508617); also: potency is read from the fitted curve at half-maximal effect; nearly all actives have a fitted effect of over 65% in size
# Summary of the method: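 Confirmatory qHTS measures displacement of a FITC-alphaIIb peptide (100 nM) from CIB1-GST (1 uM) by fluorescence polarization. Calcium-containing HEPES buffer, pH 7.4; two 15 min room-temperature incubations.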
smiles,measurement,setting,value
CN1CCN(CCCN2c3ccccc3Sc3ccc(C(F)(F)F)cc32)CC1,Potency,[1],inactive
same,outcome,[2],inactive
same,outcome,[3],inactive
same,Potency,[4],inactive
same,outcome,[5],inactive
same,Potency,[6],inactive
same,Potency,[7],inactive
same,outcome,[8],inactive
same,outcome,[9],inactive
same,Potency,[10],inactive
same,outcome,[11],inactive
COc1cc2c(cc1OC)CN(CCc1ccc(NC(=O)c3cccc4c(=O)c5cccc(OC)c5[nH]c34)cc1)CC2,Potency,[1],55.5 µM (active)
same,Potency,[12],inactive
same,Potency,[6],inactive
same,outcome,[13],inactive
CC(C)(C)NCC(O)c1ccc(O)c(CO)c1 (stereo unspecified),outcome,[2],inactive
same,Potency,[4],inactive
same,outcome,[14],inactive
same,outcome,[5],inactive
same,Potency,[6],inactive
same,Potency,[7],inactive
same,outcome,[8],inactive
same,outcome,[9],inactive
same,Potency,[10],inactive
same,outcome,[11],inactive
same,Potency,[15],inactive
same,outcome,[13],inactive
O=C(O)COCCN1CCN(C(c2ccccc2)c2ccc(Cl)cc2)CC1 (stereo unspecified),outcome,[2],inactive
same,Potency,[4],inactive
same,outcome,[14],inactive
same,outcome,[5],inactive
same,Potency,[7],inactive
same,outcome,[8],inactive
same,outcome,[9],inactive
same,Potency,[10],inactive
same,outcome,[11],inactive
same,Potency,[15],inactive
same,outcome,[13],inactive
C[C@]12CCC(=O)C=C1CC[C@@H]1[C@@H]2[C@@H](O)C[C@@]2(C)[C@H]1CC[C@]2(O)C(=O)CO,outcome,[2],inactive
same,Potency,[4],inactive
same,outcome,[14],inactive
same,outcome,[5],inactive
same,Potency,[6],inactive
same,Potency,[7],inactive
same,outcome,[8],inactive
same,outcome,[11],inactive
Cc1cc(SCc2sc(-c3ccc(C(F)(F)F)cc3)nc2C)ccc1OCC(=O)O,Potency,[1],2.78 µM (active) and 3.12 µM (active)
same,Potency,[16],2.82 µM (active)
same,Potency,[17],2.82 µM (active)
same,outcome,[3],inactive
same,Potency,[12],14.7 µM (active)
same,Potency,[6],inactive
same,outcome,[13],inactive
CC(C)(Sc1ccc(CCN(CCCCC2CCCCC2)C(=O)NC2CCCCC2)cc1)C(=O)O,Potency,[16],3.16 µM (active)
same,Potency,[17],inactive
same,outcome,[2],inactive
same,outcome,[3],inactive
same,Potency,[4],inactive
same,outcome,[5],inactive
same,Potency,[6],inactive
same,outcome,[9],inactive
same,Potency,[10],79.4 µM (active)
same,outcome,[11],inactive
same,outcome,[13],inactive
same,Potency,[18],inactive
O=c1[nH]cnc2[nH]ncc12,outcome,[2],inactive
same,Potency,[4],inactive
same,outcome,[14],inactive
same,outcome,[5],inactive
same,Potency,[6],inactive
same,Potency,[7],inactive
same,outcome,[8],inactive
same,outcome,[9],inactive
same,Potency,[10],inactive
same,outcome,[11],inactive
same,Potency,[15],inactive
same,outcome,[13],inactive
Cc1cc2c(C(C)C)c(O)c(O)c(C=O)c2c(O)c1-c1c(C)cc2c(C(C)C)c(O)c(O)c(C=O)c2c1O,Potency,[1],2 µM (active)
same,Potency,[16],35.5 µM (active)
same,Potency,[17],inactive
same,outcome,[14],inactive
same,outcome,[5],inactive
same,Potency,[6],23.4 µM (active)
same,Potency,[7],3.98 µM (active)
same,outcome,[9],inactive
same,outcome,[11],inactive
same,Potency,[19],3.16 µM (active) and 28.2 µM (active)
same,Potency,[15],22.4 µM (active)
CCCc1nc2c(C)cc(-c3nc4ccccc4n3C)cc2n1Cc1ccc(-c2ccccc2C(=O)O)cc1,Potency,[1],13.9 µM (active)
same,outcome,[3],inactive
same,outcome,[14],inactive
same,Potency,[6],inactive
same,outcome,[11],inactive
same,outcome,[13],inactive
COc1ccccc1-c1cccc(-c2c(O)c3cc(C#N)c(Cl)cc3[nH]c2=O)c1,Potency,[1],27.8 µM (active)
same,Potency,[16],50.1 µM (active)
same,Potency,[17],7.08 µM (active)
same,outcome,[3],inactive
same,Potency,[6],inactive
O=C1CCC(N2C(=O)c3ccccc3C2=O)C(=O)N1 (stereo unspecified),outcome,[2],inactive
same,Potency,[4],inactive
same,outcome,[14],inactive
same,outcome,[5],inactive
same,Potency,[6],inactive
same,Potency,[7],inactive
same,outcome,[8],inactive
same,outcome,[9],inactive
same,Potency,[10],inactive
same,outcome,[11],inactive
same,Potency,[15],inactive
same,outcome,[13],inactive
